# Data: PubChem BioAssay (Tox21)
# The source made the active and inactive calls. The call rests on the fitted dose curve; in most records, active means well fitted curve in the direction sought with a large enough effect in the repeat runs; inconclusive means weak or mixed curves; inactive means flat fitted curve, though single readings scatter.
# Experiment: qHTS assay to test for compound auto fluorescence at 460 nm (blue) in HepG2 cells (AID 720687)
# Settings: autofluorescence 405/460 nm, 1 h; series mostly up to 91.3 µM
# Description: U.S. Tox21 Program National Center for Advancing Translational Sciences [NCATS] NIH Chemical Genomics Center [NCGC] U.S. Environmental Protection Agency [EPA] National Institutes of Environmental Health Sciences [NIEHS] National Toxicology Program [NTP] U.S. Food and Drug Administration [FDA] Tox21 Assay Overview: Compound auto fluorescence often interferes with screening of the compound library against various biological targets and signaling pathways. Some of these compounds may have fluorophoric properties. Such properties may interfere with the assay outputs resulting in false positives and/or negatives. To decrease such complications and ensure the compound activities are relevant in terms of biological response, the Tox21 10K compound library was screened for auto fluorescence. From the fluorophores used as reporter signals in our screening assays, the auto fluorescence equivalencies of compounds against three fluorophores have been evaluated: Triamterene, Fluorescein and Rose Bengal sodium for blue, green and red fluorescence, respectively. The fluorescence intensities were measured using Excitation/Emission wavelengths at 405/460nm, 485/535nm and 540/590nm for blue, green and red labels, respectively. This assay includes the blue fluorescence data.
# Tox21 Assay Protocol Summary: 2,000 HepG2 cells in 5 uL of culture medium (MEM containing 10% FBS) per well were dispensed into black wall/clear bottom 1536-well plates using a Multidrop Combi Dispenser (ThermoFisher Scientific, Waltham, MA). The assay plates were incubated overnight at 37 C to allow cell attachment to the well bottom, followed by the transfer of 23 nL compound or DMSO vehicle by a pintool work station (Kalypsys , San Diego, CA). After the assay plates were incubated for 1 hr at 37 C and 5% CO2, fluorescence intensities in the assay plates were measured by an Envision (PerkinElmer, Shelton, CT) plate reader using three labels for measuring blue, green and red fluorescence at […] 460, 535 and 590 nm respectively.
row,SMILES,outcome
1,CCCCCCCO,inactive
2,CSc1ccc(Cl)cc1,inactive
3,CCCCC(C=O)CC (stereo not given),inactive
4,C=CCCCCCCCCC(=O)O,inactive
5,Cc1ccc(C(C)C)c(O)c1,inactive
6,C[Si]1(C)O[Si](C)(C)O[Si](C)(C)O[Si](C)(C)O1,inactive
7,CC(C)OC(=O)COc1ccc(Cl)cc1Cl,inactive
8,OCc1ccccc1,inactive
9,CN(C)CCOC(=O)COc1ccc(Cl)cc1,inactive
10,CC1(C)NC(=O)NC1=O,inactive
11,O=C(O)CCCCCCCCC(=O)O,inactive
12,COCCOC(=O)c1ccccc1C(=O)OCCOC,inactive
13,CNC(=S)N(C)C,inactive
14,O=C(O)c1ccc(S(=O)(=O)N(Cl)Cl)cc1,inactive
15,CC(C)CC(C)O (stereo not given),inactive
16,C=CC(C)CCCC(C)(C)O (stereo not given),inactive
17,CC1(C)S[C@@H]2[C@H](NC(=O)COc3ccccc3)C(=O)N2[C@H]1C(=O)O,inactive
18,CC(=O)Oc1ccc(C)cc1,inactive
19,CCNC(=S)NCC,inactive
20,CN1C(=O)CC[C@H]1c1cccnc1,inactive

row,SMILES,outcome
1,Cc1ccc2ncccc2c1,inactive
2,COc1ccc(C)cc1N,inactive
3,CC(C)(Oc1ccc(CCNC(=O)c2ccc(Cl)cc2)cc1)C(=O)O,inactive
4,O=[N+]([O-])c1ccc2nc[nH]c2c1,inactive
5,O=C1C(c2[nH]c3ccccc3c2O)=Nc2ccccc21,inactive
6,C=CC(=O)OCCC(=O)O,inactive
7,COc1ccc([N+](=O)[O-])cc1N,inactive
8,Clc1ccccn1,inactive
9,CC(=O)OC1CC(C)OC(C)O1 (stereo not given),inactive
10,CCCCCCCCCCN,inactive
11,CCCCCCO,inactive
12,COC(=O)CCCC(=O)OC,inactive
13,CCCOC(=O)c1ccccc1,inactive
14,CC(CCO)CC(C)(C)C (stereo not given),inactive
15,CC(C)c1cccc(C(C)C)c1,inactive
16,CCNc1cccc(C)c1,inactive
17,C=CC[N+](C)(C)CC=C,inactive
18,CC(C)=CCl,inactive
19,CCO[Si](CCC#N)(OCC)OCC,inactive
20,c1ccc2c(c1)Cc1ccccc1-2,inactive
